FMDV antiviral: High Throughput Screening for Foot and Mouth Disease Virus Antivirals; FMDV antiviral cell-based qHTS; Potency, µM (doses to about 57.9 µM), without a hit: at the top dose activity change, negative = inhibition, hits mostly inhibitors; 410,000 tested, 1.2% active; AID 1159524, 2015; calls by dose curve; tested in HEK293T cells; also: read-out not given here; potency is read from the fitted curve at half-maximal effect; nearly all actives have a fitted effect of over 45% in size
HCV inhibitor: qHTS Assay for Inhibitors of Hepatitis C Virus (HCV); Huh7.5.1 HCVcc-Cre infection, luciferase reporter, 44 h; Potency, µM (doses to about 41.8 µM), inactives show top-dose activity change, negative = inhibition, most hits filed as inhibitors; 340,000 tested, 3.4% active; active = well fitted inhibition curve with a large enough effect; inconclusive = small, poorly fitted or top-dose-only effect, or another doubt; inactive = no such curve, though single readings can be large or run the other way; also: potency is read from the fitted curve at half-maximal effect
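Reporter virus HCVcc-Cre (~0.5 moi) infects cells exposed to compound; seeding density 1,000 cells/well with 4 h settling beforehand. Luminescence, 15 sec read, taken 44 h post-infection following a 15 min RT substrate incubation.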
MARV entry inh: qHTS for inhibitors of binding or entry into cells for Marburg Virus. 300,000 tested, 1.8% active. Potency, µM (doses to about 37.8 µM), inactives show top-dose activity change, negative = inhibition, usual class: inhibitors. AID 540276, 2011. Marburg virus pseudotyped entry inhibition, cell reporter; calls by dose curve; tested in HEK293 cells; also: potency is read from the fitted curve at half-maximal effect
Lassa entry inh: qHTS for Inhibitors of binding or entry into cells for Lassa Virus. Potency, µM (titrated, usually from 37.9 µM), for inactives: top-dose activity change, negative = inhibition, actives largely listed as inhibitors. 300,000 tested, 1.2% active. Lassa virus pseudotype entry inhibition, cell reporter. AID 540256, 2011; calls by dose curve; tested in HEK293 cells; also: potency is read from the fitted curve at half-maximal effect; nearly all actives have a fitted effect of over 50% in size
HCMV inh: qHTS Assay for inhibitors of the human cytomegalovirus (HCMV). HFF cells, HCMV-luciferase reporter, 72 h; hits give low values. activity change, negative = inhibition, % at 57.5 µM. 410,000 tested, 4.5% active; in the data active = activity change below about -60%; inconclusive = no clear call, values can overlap the other calls; inactive = above about -39%
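Steps: HFFs plated, 16 h 37C; compounds added; HCMV-luciferase added to MOI 1 PFU/cell; 72 h 37C; OneGlo reagent, 5 min room temperature; luminescence read, normalized to controls.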
Starred values were filed as active, the others as inactive; ? = inconclusive; / = not tested or not shown; ! = not confirmed by another sample; [ ] = dose if it differs, or a comment. An excerpt weighted towards active compounds, which were near 7.9% of everything screened. % is scaled to controls: 0 for no effect and ±100 for the full control effect.

SMILES	FMDV antiviral	HCV inhibitor	MARV entry inh	Lassa entry inh	HCMV inh
CC(C)C(NS(C)(=O)=O)c1nnc2n1CCN(Cc1ccnc3ccccc13)CC2 (stereo unspecified)	-5%	/	/	/	/
CCCn1c(N)c(C(=O)CSc2nnc(N)s2)c(=O)[nH]c1=O	-24%	-4%	/	/	7
CCOC(=O)c1c(NC(=O)/C=C\C(=O)O)sc(C)c1-c1ccccc1	?	12%	-23%[46.1 µM]	-13%	-17
O=C(Nc1ccccc1F)c1coc(=O)c(Br)c1	-27%	31%	-19%[46.1 µM]	-8%	-7
Cc1cccc(N2CCN(C(=O)C3CCN(S(=O)(=O)c4cccc5nsnc45)CC3)CC2C)c1 (stereo unspecified)	25µM*	11µM*	?	?	?
C=CCNC(=O)c1ccc(CN(c2ccc(OCC)cc2)S(=O)(=O)c2ccc(C)cc2)cc1	-2%	11µM*	/	/	-7
CC1CCN(S(=O)(=O)c2ccc3c(c2)N(CC(=O)Nc2ccc(F)c(Cl)c2)C(=O)CO3)CC1	-17%	/	/	-3%[46.1 µM]	-10
O=C(CSc1nc2ccccc2c(=O)n1-c1ccc(F)cc1F)Nc1ccc2c(c1)CCC2	-14%	?	?	?	-72*
Cc1ccc(C(=O)NNC(=O)c2ccoc2C)s1	44%	-8%	-1%[46.1 µM]	?	-98*
C=C1CC2(CC(c3ccccc3)OC(c3ccccc3)C2)OC1=O (stereo unspecified)	22µM*	?	?	?	-7
O=C(CSc1nnc2scc(-c3ccc(Cl)cc3)n12)Nc1ccc(F)cc1	-19%	/	4%[46.1 µM]	20%[46.1 µM]	-23
N#Cc1cccc(NC(=O)CNc2cccc(S(=O)(=O)N3CCCC3)c2)c1	2%	2.5µM*	?	?	-26
COc1ccc(S[C@]2(C(=O)N3CCCC3)CC(=O)N(c3ccc(OC)cc3)[C@@H]2c2ccc(OC)cc2)cc1	/	/	/	/	-1
CC1CCCCN1CCCNC(=O)Cn1ncc2c3ccccc3n(C)c2c1=O (stereo unspecified)	-12%	/	-13%[46.1 µM]	19%[46.1 µM]	31
O=C(Nc1ccccc1)c1ccc(Nc2c([N+](=O)[O-])cc([N+](=O)[O-])c3ccccc23)cc1	?	?	?	-27%	-74*
CCc1cccc(CC)c1N(COC)C(=O)Cn1nnc2ccccc21	10%	-10%	-8%	0%	25
O=C(O)CC1CCCC(c2ccccc2)C1=O (stereo unspecified)	17%	-12%	?	-11%	18
Cc1ncc(CN2CCC(N3CCC(C(=O)N4CCCC4)CC3)CC2)s1	-15%	-10%	4%	-4%	/
COc1ccc(S(=O)(=O)N(CC(=O)NCc2ccc(C)cc2)c2ccc(Cl)cc2)cc1	0%	/	1%[46.1 µM]	2%[46.1 µM]	-31
CN(c1ccccc1)c1nc(N)c([N+](=O)[O-])c(Nc2ccccc2F)n1	-20%	5.6µM*	/	/	5
Cc1[nH]c2ccccc2c1C1=CCNCC1	-2%	11µM*	-4%	-6%	-26
CCc1ccc(C2CC(=O)c3c([nH]c(C(=O)OC4CCC(C)CC4)c3C)C2)cc1 (stereo unspecified)	-19%	/	11%[46.1 µM]	-2%[46.1 µM]	-6
CCC(C)(C)C1CCc2[nH]nc(C(=O)NC3CCCC3)c2C1 (stereo unspecified)	0%	3%	/	/	40
COc1ccc(C2=Nc3ccccc3N(C(=O)c3ccc4c(c3)OCO4)C2C(=O)NCc2ccccc2)cc1 (stereo unspecified)	21%	/	/	/	-71*
Cc1ccnc(NC(c2cccnc2)c2ccc3cccnc3c2O)c1 (stereo unspecified)	-13%	4µM*	8.9µM*	?	-25
SMILES	FMDV antiviral	HCV inhibitor	MARV entry inh	Lassa entry inh	HCMV inh
Cc1nc2ccccn2c1-c1csc(Nc2cccc(O)c2)n1	?	0.89µM*	?	?	?
O=c1[nH]c(=O)n(Cc2ccccc2)c2nc(-c3ccc(Oc4ccc(F)cc4)c([N+](=O)[O-])c3)n(CCO)c12	0%	?	?	?	-64*
COc1ccc(CNC(C)C23CC4CC(CC(C4)C2)C3)c(OC)c1OC (stereo unspecified)	-21%	?	/	/	-61*
CCN(CC)S(=O)(=O)c1cccc(-c2nnc(SC(C)C(=O)NCCC3=CCCCC3)o2)c1 (stereo unspecified)	?	11µM*!	1%	?	?
CCN(CC)S(=O)(=O)c1ccc(NN=C(C#N)C#N)cc1	10µM*	?	?	?	?
Cc1cc(C)c(S(=O)(=O)N2CCCCC2)cc1N(C)S(=O)(=O)c1ccc(Cl)cc1	-14%	32µM*	?	?	?
CCC[C@H]1[C@@H](NS(=O)(=O)c2ccc(C(F)(F)F)cc2)CC[C@@]23CCCN2C(=O)CCC[C@@H]13	/	/	/	/	-13
COc1ccccc1NS(=O)(=O)c1cccc(NC(=O)c2nn(C)c(=O)c3ccccc23)c1	-10%	?	/	/	33
COc1cc(/C=C2\SC(=O)N(Cc3ccc(Cl)cc3)C2=O)cc([N+](=O)[O-])c1O	?	-17%	?	?	-23
COc1ccccc1OCc1nc2ccccc2n1Cc1ccccc1	-1%	/	/	5%[46.1 µM]	15
CCN(CC)S(=O)(=O)c1ccc(N/N=C(\C)c2ccc(OC)cc2O)nc1	-21%	?	/	/	-62*
N/C(=N\OC(=O)COc1ccccc1Cl)c1ccccn1	-10%	34%	?	7.3µM*	-11
CC(C)CN1C(=O)N(C)C(=O)C2N=CN=C21 (stereo unspecified)	/	/	23%	/	/
Cc1oc(-c2cccc(NC(=O)c3ccccn3)c2)nc1CNC(=O)C#Cc1ccccc1	16%	/	/	/	/
Cc1cccc(N2CCN(C(=O)Cn3c(=O)c4cccn4c4ccc(F)cc43)CC2)c1C	-5%	/	/	?	?
c1ccc(C[C@H]2CN=C(Nc3ccccc3)N2CC2CCCCC2)cc1	-14%	-29%	/	/	21
COc1cc(CCNC(=O)c2ccccc2NC(=O)C2=C(C)OCCS2)cc(OC)c1OC	?	-17%	/	/	-20
O=C1CC2(CCN(C(=O)c3cccc(Cl)c3)CC2)Oc2ccccc21	?	17%	16%	12%[46.1 µM]	-99*
CCOC(=O)c1sc2nc(C)nc(NCc3ccc(Cl)cc3)c2c1C	?	?	-20%	?	-68*
Nc1c(C(=O)Nc2ccccc2)sc2nc3c(c(-c4ccco4)c12)CCC3	?	10µM*	-15%	-16%	-32
Cc1cccc(C)c1NC(=O)Cn1c(=O)n(CCC(=O)NCc2ccccc2Cl)c(=O)c2sccc21	36%	/	0%[46.1 µM]	-12%[46.1 µM]	7
Cc1ccccc1CN1CCCC(C(=O)Nc2ccc(-c3ccn[nH]3)cc2)C1 (stereo unspecified)	-19%	?	?	-28%	-63*
NS(=O)(=O)c1ccc(N2N=C(c3ccc(Br)cc3)CC2c2ccc(F)cc2)cc1 (stereo unspecified)	22µM*	?	10µM*	7.9µM*	-17
Fc1ccccc1COc1ccc(Br)cc1CNCc1ccncc1	32µM*	-13%	?	-19%	-24
Cc1cccnc1-c1cccc2c1OC(CNC(=O)Cc1c(C)noc1C)C2 (stereo unspecified)	-7%	/	/	/	/

Compound activity (PubChem BioAssay)
